Article PMC4336329 (PLoS ONE, 2015)
About 14,000 (4.5%) of roughly 310,000 compounds showed an effect of 50% or more. Effects have a minus sign here. Only a selection was taken, and strong results are over-represented in it overall.

Each molecule was assayed against human ether-à-go-go-related gene (hERG) potassium channel (human, UniProt Q12809) (assay: primary screen, population patch clamp on CHO cells stably expressing hERG; higher = less effect of the substance).
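Note: peak tail current of the secondary pulse compared with the same well before compound.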

Sequence of human ether-à-go-go-related gene (hERG) potassium channel (Q12809 whole entry, looked up): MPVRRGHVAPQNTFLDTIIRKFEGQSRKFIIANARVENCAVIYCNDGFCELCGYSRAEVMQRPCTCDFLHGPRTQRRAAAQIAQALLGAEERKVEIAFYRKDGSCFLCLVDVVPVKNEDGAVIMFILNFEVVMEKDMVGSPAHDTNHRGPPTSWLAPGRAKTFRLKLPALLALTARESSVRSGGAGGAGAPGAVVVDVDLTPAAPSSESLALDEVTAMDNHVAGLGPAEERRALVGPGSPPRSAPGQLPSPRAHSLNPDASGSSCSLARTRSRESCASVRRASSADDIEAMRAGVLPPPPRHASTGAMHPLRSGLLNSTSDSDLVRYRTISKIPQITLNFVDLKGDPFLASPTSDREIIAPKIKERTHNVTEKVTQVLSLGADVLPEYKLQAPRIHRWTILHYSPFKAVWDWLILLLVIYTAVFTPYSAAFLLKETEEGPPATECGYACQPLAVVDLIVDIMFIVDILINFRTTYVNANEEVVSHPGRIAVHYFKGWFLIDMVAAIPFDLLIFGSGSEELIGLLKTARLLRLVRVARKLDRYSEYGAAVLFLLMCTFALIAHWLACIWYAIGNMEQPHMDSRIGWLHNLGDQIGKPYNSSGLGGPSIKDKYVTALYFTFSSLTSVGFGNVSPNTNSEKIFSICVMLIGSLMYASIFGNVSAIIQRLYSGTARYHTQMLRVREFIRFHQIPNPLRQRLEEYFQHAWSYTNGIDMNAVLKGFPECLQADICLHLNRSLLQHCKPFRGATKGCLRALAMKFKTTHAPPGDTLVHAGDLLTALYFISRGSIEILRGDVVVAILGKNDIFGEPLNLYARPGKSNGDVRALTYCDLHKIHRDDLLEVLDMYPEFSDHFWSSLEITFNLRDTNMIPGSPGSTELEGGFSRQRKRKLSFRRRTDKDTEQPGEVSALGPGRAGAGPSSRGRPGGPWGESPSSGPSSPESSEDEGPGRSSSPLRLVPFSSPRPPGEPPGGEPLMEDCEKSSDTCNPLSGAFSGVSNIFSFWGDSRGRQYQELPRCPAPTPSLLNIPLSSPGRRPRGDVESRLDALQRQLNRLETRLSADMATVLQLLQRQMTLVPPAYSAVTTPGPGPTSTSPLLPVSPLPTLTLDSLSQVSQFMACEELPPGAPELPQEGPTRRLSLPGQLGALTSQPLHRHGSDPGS

| Structure (SMILES) | hERG current change (%, negative = inhibition) at 10uM [%] |
| --- | --- |
| O=C1CC(=C(c2ccccc2)c2ccccc2)C(=O)N1CCCN1CCN(c2cccc(Cl)c2)CC1 | 1.35 |
| CCC(C)NC(=O)CN(c1ccc(Cl)c(Cl)c1)S(C)(=O)=O (stereo not drawn) | 3.62 |
| O=C(CCCOc1ccccc1)Nc1ccc(Br)cc1 | 22.3 |
| N#Cc1c(N)sc(=S)c2c1CCN(Cc1ccccc1)C2 | -5.46 |
| COc1ccc(C(=O)c2coc3ccc(O)c(CN4CCCCC4)c23)cc1 | -76.9 |
| Cc1cc(N2CCN(C(=O)Nc3ccccc3C#N)CC2)c2ccccc2n1 | -72.9 |
| Cc1c(CN2CCC(CO)(CCOc3ccccc3)CC2)[nH]c2ccc(Cl)cc12 | -71 |
| CSCCC(NC(=O)COc1ccccc1)C(=O)OCC(=O)c1cc2ccccc2o1 (stereo not drawn) | 8.62 |
| O=C1CCN(Cc2cccnc2)CCN1[C@H](CO)c1ccccc1 | 16 |
| CCCCCCNC(=O)N[C@H](Cc1ccc(O)cc1)C(=O)NCCC[C@H]1CN2C(=NC[C@H]2CCC)N1CC1CCC1 | 9.27 |
| CCOC(=O)C1(CCc2ccccc2)CCN(CC(O)CO)CC1 (stereo not drawn) | -40.3 |
| COC(=O)C1CCN(C(=O)c2cc(OC)c(OC)c(OC)c2)CC1 | 19.3 |
| O=C(Cn1nc(C(=O)O)c2ccccc2c1=O)NCC1CCCO1 (stereo not drawn) | 20 |
| O=C(O)c1ccc(Cl)c(S(=O)(=O)Nc2ccc(OCc3ccccc3)cc2)c1 | 7.79 |
| Cc1cc(OCC(O)CN2CCc3ccccc3C2)cc(C(C)C)c1.Cl (stereo not drawn) | -56.2 |
| Cc1cc(NC(=O)CSc2nc(C3CCCCC3)nc3ccccc23)no1 | 18.9 |
| C/C(=N/OC(=O)CC(C)C)c1cc(-c2ccc(Cl)cc2)no1 | 15 |
| COc1cccc(NC(=S)N(CCCN2CCC(C)CC2)Cc2cccs2)c1 | -59.2 |
| CCCCNS(=O)(=O)c1ccc2c(c1)oc(=O)n2CC(=O)OCC | 5.06 |
| COc1ccccc1N1CCN(C(=O)/C=C/c2ccc3c(c2)OCO3)CC1 | -10.5 |

| Structure (SMILES) | hERG current change (%, negative = inhibition) at 10uM [%] |
| --- | --- |
| O=C(CN(c1ccc([N+](=O)[O-])cc1)S(=O)(=O)c1ccccc1)N1CCCCC1 | -61.9 |
| Cc1ccc(S(=O)(=O)c2nnn3c2nc(N2CCOCC2)c2ccccc23)c(C)c1 | -31.3 |
| Cc1cc(N2CCN(C(=O)Nc3ccc(F)cc3F)CC2)c2ccccc2n1 | -72.2 |
| CC(C)Oc1ccc(C(CC(=O)O)NC(=O)c2cccs2)cc1 (stereo not drawn) | -2.74 |
| CCOC(=O)C1CCCN(CCC(=O)Nc2ccccc2)C1.Cl (stereo not drawn) | -9.04 |
| Cc1cc(NC(=O)CSc2ccccn2)no1 | 11.3 |
| COc1ccc(C(=O)C2CCCN(Cc3ccc(C)s3)C2)c(OC)c1 (stereo not drawn) | -53.7 |
| CC1(C)CC(NS(=O)(=O)c2ccc(Cl)cc2)CC(C)(C)N1 | 9.34 |
| O=C(COC(=O)C1CC2CCCC(C1)C2=O)NC(=O)c1ccc(OC(F)F)cc1 (stereo not drawn) | 23.2 |
| C=CCc1cc(Cl)ccc1OCCN1CC(C)OC(C)C1.O=C(O)C(=O)O (stereo not drawn) | -53.1 |
| Clc1ccc(Cl)c(OCCCCN2CCNCC2)c1.O=C(O)C(=O)O | -17.4 |
| Brc1ccc(CSc2nnc3ccccn23)cc1 | -18.7 |
| COc1ccc(CN(CCN(C)C)c2ccccn2)cc1.O=C(O)/C=C\C(=O)O | -38.5 |
| O=C(NCc1ccc2c(c1)OCO2)c1ccc(CN2CCc3ccccc3C2)cc1 | -52.5 |
| COc1cccc(NC(=O)CSc2ccc(-c3ccco3)nn2)c1 | -48.1 |
| O=C(N/N=C\c1cc(Br)cs1)c1ccncc1 | -6.73 |
| CCc1cc(Br)ccc1N1C(=O)C2CC=CCC2C1=O (stereo not drawn) | 5.21 |
| CNC(=O)C(=O)NCCN1CCN(S(=O)(=O)c2ccc3ccccc3c2)CC1 | 29.3 |
| Brc1cccc(CNc2nc3ccccc3n2CCN2CCOCC2)c1 | -76.3 |
| CCOC(=O)c1[nH]c2ccc(OC)cc2c1NC(=O)CCN1CCc2ccccc2C1 | -59.5 |

| Structure (SMILES) | hERG current change (%, negative = inhibition) at 10uM [%] |
| --- | --- |
| Cc1nc(SCCOc2ccccc2F)[nH]c(=O)c1Cc1ccccc1 | 46.9 |
| Cc1c(C)n(C)c2ccc(C(=O)NCCCN3CCN(C)CC3)cc12 | 14.9 |
| CN(Cc1ccon1)Cc1cn[nH]c1-c1ccc(-c2ccccc2)cc1 | -10.4 |
| CCCNC(=O)c1[nH]c(C)c(C(C)=O)c1C | 19.3 |
| COc1ccccc1CNC(=O)Cn1cnnn1 | 14.5 |
| CC(C)OCCCn1c(=O)c2ccccc2n2c(CCC(=O)O)nnc12 | 29.3 |
| Cc1ccc2nc(SCC(=O)N/N=C/c3ccco3)cc(C)c2c1 | 10.4 |
| OCC1(CCOc2ccccc2)CCN(Cc2ccc(OC(F)F)cc2)CC1 | -79 |
| O=C(COc1ccc(/C=N/NC(=O)C(=O)N2CCCCC2)cc1)Nc1ccccc1Cl | 15.9 |
| COc1ccc(NC(=O)Cn2nnc(C(=O)NCc3ccc4c(c3)OCO4)c2N)cc1 | 18.4 |
| Fc1cccc(Cl)c1-c1nnc2ccc3ccccc3n12 | 10.3 |
| COc1ccc(NC(=O)C2CCN(S(=O)(=O)c3c(C)noc3/C=C/N(C)C)CC2)cc1 | -15.3 |
| Cc1ccc(S(=O)(=O)N(C)C)cc1NC(=O)COC(=O)CCC(=O)c1cccs1 | -21.8 |
| Cc1ccc(Nc2nc(=O)[nH]nc2C)cc1 | -9.45 |
| COc1ccc(N2CCN(C(=O)C3CCCN(S(=O)(=O)c4ccc(F)cc4)C3)CC2)cc1 (stereo not drawn) | -39.2 |
| O=C(Nc1cnn(Cc2ccccc2)c1)c1nc2ncccn2n1 | 6.14 |
| CC(=O)Nc1ccc(NC(=O)C(C)OC(=O)c2c(C)nn(-c3ccccc3)c2Cl)cc1 (stereo not drawn) | -14.8 |
| O=C(COc1ncnc2c(Cl)cc(Cl)cc12)NCCC1=CCCCC1 | 12.4 |
| CCS(=O)(=O)N1CCN(c2cnn(-c3ccccc3)c(=O)c2Cl)CC1 | -29 |
| CCOc1ccccc1NC(=O)C(C)CC (stereo not drawn) | -6.76 |
